Measurements reported in the supplement of paper PMC10849652.
Targets with a hit are over-represented here; the source holds about 8,800 in all. About 0.5% of all pairs of compound and target were hits.

Assays:
Assay in all cases: log2 fold change, soluble protein after heating vs DMSO (PISA); higher = thermal stabilisation; K562 lysate, 10 uM; active = over 0.2 and 3.5 SD of the protein, either way, in both replicates (recomputed)
[1] = compound: C#Cc1cccc(Nc2ncnc3cc(OCCOC)c(OCCOC)cc23)c1 [erlotinib]
In short: (§1)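 Pellets of K562 cells were dounce-homogenised in PBS pH 7.4 with 1 mM MgCl2, and the crude extract was held at 1 mg/mL protein for a 30 min treatment with 10 μM compound. Aliquots were heated for 3 min over 48°C-58°C and pooled before NP-40 was added to 0.5% at 4°C. The supernatant from 21,000xg for 90 min was quantified by TMTpro 16plex LC-MS/MS with channel sums equalised. Values are reported from duplicates as log-two fold change in thermal stability relative to solvent controls.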

[2] = compound: C/C(=N\NC(=O)C1=CC(=CC=C1)S(=O)(=O)N2CCOCC2)/C3=C(C=CC(=C3)Cl)O
In short: as §1

[3] = compound: C1=CC(=CC=C1C2=NC3=C(N2)C=C(C=C3)C(=O)N)OC4=CC=C(C=C4)Cl
In short: as §1

[4] = compound: C1=CC2=C(C=CC(=C2)/C=C\3/C(=O)NC(=NCC4=CC=CS4)S3)N=C1
In short: as §1

[5] = compound: C1=CC2=NC=CN=C2C=C1/C=C/3\C(=O)NC(=O)S3
In short: as §1

[6] = compound: C1=CC=C(C=C1)C2=NC(=C(N2)C3=CC=NC=C3)C4=CC(=C(C=C4)Cl)O
In short: as §1

[7] = compound: C1CCN(C1)C(=O)NC2=CC=CC(=C2)NC3=NC=C(C(=N3)NCCC4=CN=CN4)Br
In short: as §1

[8] = compound: C1CN(CCC1(CC2=CC=C(C=C2)Cl)N)C3=NC=NC4=C3C=CN4
In short: as §1

[9] = compound: C1COCCN1CCN2C3=CC=CC=C3N=C2NC(=O)C4=CC(=CC=C4)[N+](=O)[O-] [IRAK-1-4 Inhibitor I]
In short: as §1

[10] = compound: C=CC(=O)N1CCC[C@@H](n2nc(-c3ccc(Oc4ccccc4)cc3)c3c(N)ncnc32)C1 [ibrutinib]
In short: as §1

[11] = compound: CC(=O)c1cnc2ccc(-c3cc(Cl)c(O)c(Cl)c3)nc2c1N[C@H]1CC[C@H](CN(C)C)CC1
In short: as §1

[12] = compound: CC(C)(C)Cn1c(N)nc2ccc(-c3[nH]c(C(C)(C)C)nc3-c3ccc(F)cc3)nc21 [ralimetinib]
In short: as §1

[13] = compound: CC(C)(O)CC(=O)NCCn1ccc2ncnc(Nc3ccc(Oc4cccc(C(F)(F)F)c4)c(Cl)c3)c21
In short: as §1

[14] = compound: CC(C)C1=C2N=C(C=C(N2N=C1)NCC3=CC=CC=C3)NCCCCCCN
In short: as §1

[15] = compound: CC1=C(C(CC(=O)N1)C2=CC=C(C=C2)C(F)(F)F)C(=O)NC3=C(C=C4C(=C3)C=NN4)F
In short: as §1

[16] = compound: CC1=C(C2=C(C=C1)C(=O)C3=CC=CC=C3N2CCCN)C
In short: as §1

[17] = compound: CC1=C(C=C(C=C1)NC(=O)C2=CC(=CC=C2)C(C)(C)C#N)NC3=CC4=C(C=C3)N=CN(C4=O)C
In short: as §1

[18] = compound: CC1=C(C=C(C=C1)NC(=O)C2=CC(=CC=C2)N(C)C)NC(=O)C3=CC=C(C=C3)O
In short: as §1

[19] = compound: CC1=CC=C(C=C1)SC2=C3C=C(SC3=CN=C2)C(=O)N
In short: as §1

[20] = compound: C1=CC=C2C(=C1)C3=NNC4=CC=CC(=C43)C2=O
In short: as §1

Measured: log2 fold change

CAMK2B (UniProt Q13554)
inactive: [1] 0.037 | [2] 0.086 | [3] -0.067 | [4] -0.039 | [5] -0.068 | [6] -0.069 | [7] 0.011 | [8] -0.034 | [9] 0.087 | [10] 0.092 | [11] 0.023 | [12] 0.028 | [13] 0.045 | [14] 0.075 | [15] -0.035 | [16] -0.018 | [17] -0.005 | [18] 0.046 | [19] -0.032

CARS isoform 3 (UniProt P49589)
Sequence of UniProt P49589 (P49589 whole entry, looked up): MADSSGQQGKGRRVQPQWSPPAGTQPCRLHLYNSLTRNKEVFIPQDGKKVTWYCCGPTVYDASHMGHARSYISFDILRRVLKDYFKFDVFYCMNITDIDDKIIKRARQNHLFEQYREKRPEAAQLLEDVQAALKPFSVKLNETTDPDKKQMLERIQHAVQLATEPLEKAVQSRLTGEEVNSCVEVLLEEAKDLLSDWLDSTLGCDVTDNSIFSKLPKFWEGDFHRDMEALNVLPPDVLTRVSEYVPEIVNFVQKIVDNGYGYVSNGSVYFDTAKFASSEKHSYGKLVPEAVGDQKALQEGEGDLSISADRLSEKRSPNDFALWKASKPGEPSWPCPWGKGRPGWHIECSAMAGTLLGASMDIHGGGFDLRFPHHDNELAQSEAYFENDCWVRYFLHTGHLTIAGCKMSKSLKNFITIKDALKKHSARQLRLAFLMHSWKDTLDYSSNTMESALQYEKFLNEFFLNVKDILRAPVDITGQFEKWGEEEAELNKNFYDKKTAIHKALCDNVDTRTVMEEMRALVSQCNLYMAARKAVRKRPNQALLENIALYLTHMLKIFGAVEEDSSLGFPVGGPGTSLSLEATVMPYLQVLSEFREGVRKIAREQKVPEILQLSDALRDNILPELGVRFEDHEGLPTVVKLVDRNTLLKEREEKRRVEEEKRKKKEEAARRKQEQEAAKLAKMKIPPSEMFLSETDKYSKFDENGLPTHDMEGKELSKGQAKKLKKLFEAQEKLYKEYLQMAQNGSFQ
inactive: [1] 0.008 | [2] -0.029 | [3] 0.018 | [4] -0.018 | [5] -0.006 | [6] 0.022 | [20] -0.032 | [7] -0.024 | [8] 0.015 | [9] 0.001 | [10] -0.012 | [11] 0.015 | [12] -0.016 | [13] 0.033 | [14] -0.016 | [15] -0.001 | [16] 0.015 | [17] -0.032 | [18] 0.009 | [19] 0.016

C8orf37 (UniProt Q96NL8)
Sequence of UniProt Q96NL8 (Q96NL8 whole entry, looked up): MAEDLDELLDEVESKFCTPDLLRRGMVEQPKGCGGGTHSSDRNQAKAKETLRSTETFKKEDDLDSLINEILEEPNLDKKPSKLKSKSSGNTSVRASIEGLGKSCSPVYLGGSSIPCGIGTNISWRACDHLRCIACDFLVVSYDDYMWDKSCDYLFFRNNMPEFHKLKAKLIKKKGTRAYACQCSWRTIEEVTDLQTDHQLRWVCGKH
inactive: [1] -0.006 | [2] -0.174 | [3] 0.029 | [4] -0.064 | [5] 0.005 | [6] 0.001 | [20] 0.037 | [7] -0.067 | [8] 0.007 | [9] -0.047 | [10] 0.214 | [11] -0.037 | [12] -0.004 | [13] 0.031 | [14] -0.038 | [16] -0.006 | [17] 0.089 | [18] 0.031 | [19] -0.089

CDCA8 (UniProt Q53HL2)
Sequence of UniProt Q53HL2 (Q53HL2 whole entry, looked up): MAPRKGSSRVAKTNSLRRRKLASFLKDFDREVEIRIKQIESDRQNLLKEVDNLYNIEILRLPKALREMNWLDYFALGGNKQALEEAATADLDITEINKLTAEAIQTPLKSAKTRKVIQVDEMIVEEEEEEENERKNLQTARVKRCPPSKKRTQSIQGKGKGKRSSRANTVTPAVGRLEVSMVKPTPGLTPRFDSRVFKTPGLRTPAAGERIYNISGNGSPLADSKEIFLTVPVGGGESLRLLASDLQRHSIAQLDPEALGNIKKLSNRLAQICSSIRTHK
inactive: [1] 0.112 | [2] 0.054 | [3] 0.009 | [4] -0.071 | [5] -0.12 | [20] -0.246 | [7] -0.01 | [8] -0.054 | [10] 0.047 | [14] -0.082 | [15] 0.038 | [16] 0.011

C3orf33 (UniProt Q6P1S2)
Sequence of UniProt Q6P1S2 (Q6P1S2 whole entry, looked up): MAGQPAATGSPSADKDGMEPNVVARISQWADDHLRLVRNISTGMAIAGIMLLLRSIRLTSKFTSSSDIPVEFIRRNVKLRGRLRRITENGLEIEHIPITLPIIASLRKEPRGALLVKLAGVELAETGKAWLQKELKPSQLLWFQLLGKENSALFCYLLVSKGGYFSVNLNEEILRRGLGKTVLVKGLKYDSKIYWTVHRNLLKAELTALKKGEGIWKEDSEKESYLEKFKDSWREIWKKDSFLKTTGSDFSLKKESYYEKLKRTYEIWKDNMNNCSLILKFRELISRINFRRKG
inactive: [1] 0.195 | [2] -0.205 | [3] 0.209 | [4] -0.124 | [5] 0.068 | [6] 0.032 | [20] 0.123 | [9] -0.281 | [10] -0.045 | [11] -0.084 | [12] 0.17 | [13] 0.012 | [14] -0.001 | [15] 0.046 | [16] -0.031 | [17] 0.117 | [18] -0.205 | [19] 0.008

CHAF1A (UniProt Q13111)
inactive: [1] -0.017 | [2] -0.089 | [3] -0.005 | [4] -0.004 | [5] -0.005 | [6] 0.009 | [20] -0.008 | [7] -0.025 | [8] 0.036 | [9] -0.011 | [10] 0.026 | [11] -0.017 | [12] 0.011 | [13] 0.018 | [14] 0.032 | [15] 0.049 | [16] -0.043 | [17] 0.001 | [18] 0.001 | [19] 0.012

CD80 (UniProt P33681)
Sequence of UniProt P33681 (P33681 whole entry, looked up): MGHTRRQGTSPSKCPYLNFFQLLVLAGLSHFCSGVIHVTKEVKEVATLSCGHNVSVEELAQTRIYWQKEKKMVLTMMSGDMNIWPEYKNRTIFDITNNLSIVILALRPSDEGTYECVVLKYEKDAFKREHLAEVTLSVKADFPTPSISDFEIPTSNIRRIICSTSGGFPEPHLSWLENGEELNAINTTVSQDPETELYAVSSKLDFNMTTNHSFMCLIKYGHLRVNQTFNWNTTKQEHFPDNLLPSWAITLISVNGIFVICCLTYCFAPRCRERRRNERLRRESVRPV
inactive: [1] -0.139 | [2] 0.041 | [3] 0.063 | [4] -0.013 | [6] -0.087 | [20] -0.02 | [7] 0.058 | [8] -0.029 | [9] 0.096 | [11] 0.034 | [12] 0.207 | [13] -0.051 | [14] -0.136 | [15] 0.106 | [16] -0.084 | [17] 0.043 | [18] -0.119 | [19] 0.014

CEBPZOS (UniProt A8MTT3)
Sequence of UniProt A8MTT3 (A8MTT3 whole entry, looked up): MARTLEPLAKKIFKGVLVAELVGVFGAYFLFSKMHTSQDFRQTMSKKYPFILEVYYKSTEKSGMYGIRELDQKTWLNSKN
inactive: [1] -0.038 | [2] 0.013 | [3] 0.004 | [4] 0.003 | [6] -0.014 | [20] 0.006 | [7] -0.011 | [8] 0.005 | [9] -0.015 | [11] 0.02 | [12] 0.035 | [13] 0.022 | [14] -0.047 | [15] -0.054 | [16] 0.04 | [17] 0.112 | [18] -0.032 | [19] 0.012

BCR (UniProt P11274)
inactive: [1] -0.006 | [2] 0.037 | [3] 0.047 | [4] 0.012 | [5] -0.01 | [6] 0.004 | [20] -0.052 | [7] -0.025 | [8] -0.011 | [9] -0.041 | [10] -0.026 | [11] 0.037 | [12] 0.025 | [13] -0.025 | [14] 0.014 | [15] -0.001 | [16] -0.032 | [17] 0.025 | [18] 0 | [19] 0.017

CDK5 (UniProt Q00535)
Sequence of UniProt Q00535 (Q00535 whole entry, looked up): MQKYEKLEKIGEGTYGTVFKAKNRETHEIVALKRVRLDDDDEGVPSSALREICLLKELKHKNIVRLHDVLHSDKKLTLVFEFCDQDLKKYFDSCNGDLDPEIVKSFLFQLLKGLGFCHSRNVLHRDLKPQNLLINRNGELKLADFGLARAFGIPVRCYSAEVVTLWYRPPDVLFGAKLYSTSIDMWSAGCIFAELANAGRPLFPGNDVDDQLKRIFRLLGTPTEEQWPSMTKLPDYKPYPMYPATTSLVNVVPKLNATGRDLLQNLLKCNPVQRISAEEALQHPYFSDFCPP
active: [11] 0.53
inactive: [1] -0.018 | [2] -0.065 | [3] 0.126 | [4] -0.041 | [5] -0.023 | [6] 0.01 | [7] 0.367 | [8] 0.004 | [9] 0.033 | [10] 0.015 | [12] 0.004 | [13] -0.023 | [14] -0.032 | [15] -0.034 | [16] -0.006 | [17] -0.052 | [18] 0.023 | [19] -0.058

ATXN2 (UniProt F8WB05)
inactive: [1] 0.073 | [2] -0.082 | [3] 0.09 | [4] -0.191 | [5] -0.063 | [6] -0.011 | [20] -0.083 | [7] -0.036 | [8] 0.055 | [9] -0.157 | [10] -0.538 | [11] -0.104 | [12] 0 | [13] 0.033 | [14] 0.037 | [16] 0.006 | [17] 0.119 | [18] -0.044 | [19] 0.048

BCORL1 isoform 3 (UniProt Q5H9F3)
inactive: [1] 0.002 | [2] -0.015 | [3] 0.15 | [4] -0.117 | [6] 0.004 | [20] -0.115 | [7] -0.114 | [8] -0.005 | [12] -0.07 | [13] 0.075 | [14] 0.074 | [16] 0.001 | [17] -0.321 | [18] -0.01

C16orf70 (UniProt Q9BSU1)
Sequence of UniProt Q9BSU1 (Q9BSU1 whole entry, looked up): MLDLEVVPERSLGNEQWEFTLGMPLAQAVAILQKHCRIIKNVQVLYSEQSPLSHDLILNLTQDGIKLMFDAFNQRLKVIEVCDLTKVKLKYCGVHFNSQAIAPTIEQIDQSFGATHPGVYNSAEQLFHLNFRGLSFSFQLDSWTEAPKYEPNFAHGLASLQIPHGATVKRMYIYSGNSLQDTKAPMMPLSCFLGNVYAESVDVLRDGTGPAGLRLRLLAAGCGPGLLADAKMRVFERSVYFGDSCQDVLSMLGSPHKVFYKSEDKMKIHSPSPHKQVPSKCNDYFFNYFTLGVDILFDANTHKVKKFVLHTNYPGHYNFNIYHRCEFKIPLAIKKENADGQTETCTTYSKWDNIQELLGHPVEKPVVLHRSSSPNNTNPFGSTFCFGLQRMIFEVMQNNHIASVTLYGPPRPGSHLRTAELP
active: [4] 0.271
inactive: [1] 0.023 | [2] 0.194 | [3] -0.06 | [5] 0.033 | [6] -0.128 | [20] -0.193 | [7] 0.016 | [8] 0.055 | [9] -0.021 | [10] -0.048 | [11] -0.011 | [12] 0.034 | [13] 0.031 | [14] -0.068 | [16] -0.043 | [17] 0 | [18] 0.058 | [19] -0.024

CCP110 (UniProt O43303)
Sequence of UniProt O43303 (O43303 whole entry, looked up): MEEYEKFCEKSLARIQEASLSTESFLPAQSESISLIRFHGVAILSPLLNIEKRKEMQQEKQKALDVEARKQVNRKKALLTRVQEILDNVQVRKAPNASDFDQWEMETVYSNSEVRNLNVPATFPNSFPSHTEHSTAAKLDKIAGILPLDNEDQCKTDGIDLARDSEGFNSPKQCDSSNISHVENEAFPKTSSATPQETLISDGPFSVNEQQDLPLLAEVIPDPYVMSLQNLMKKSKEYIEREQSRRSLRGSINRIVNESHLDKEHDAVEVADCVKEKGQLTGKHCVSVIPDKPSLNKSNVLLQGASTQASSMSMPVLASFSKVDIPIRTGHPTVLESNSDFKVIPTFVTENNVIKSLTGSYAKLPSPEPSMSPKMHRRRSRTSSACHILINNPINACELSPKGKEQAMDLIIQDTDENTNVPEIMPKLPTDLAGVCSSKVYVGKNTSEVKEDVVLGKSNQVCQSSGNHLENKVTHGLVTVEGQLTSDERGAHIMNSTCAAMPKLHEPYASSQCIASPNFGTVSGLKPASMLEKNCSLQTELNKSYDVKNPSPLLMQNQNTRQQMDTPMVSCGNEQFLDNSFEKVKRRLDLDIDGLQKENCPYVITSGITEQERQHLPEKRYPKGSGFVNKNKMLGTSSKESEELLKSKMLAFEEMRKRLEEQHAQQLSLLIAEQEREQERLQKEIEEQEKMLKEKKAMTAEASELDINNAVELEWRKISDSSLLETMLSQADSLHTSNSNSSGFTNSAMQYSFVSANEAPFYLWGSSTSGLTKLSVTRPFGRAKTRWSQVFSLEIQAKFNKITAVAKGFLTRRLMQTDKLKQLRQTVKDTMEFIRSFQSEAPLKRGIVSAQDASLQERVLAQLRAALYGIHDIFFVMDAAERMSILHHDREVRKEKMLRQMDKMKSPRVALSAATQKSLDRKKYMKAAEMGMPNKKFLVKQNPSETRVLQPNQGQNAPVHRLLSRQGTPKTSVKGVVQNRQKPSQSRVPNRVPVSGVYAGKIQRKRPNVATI
active: [2] -0.436
inactive: [1] 0.081 | [3] 0.046 | [4] -0.022 | [5] 0.03 | [6] -0.088 | [20] -0.047 | [7] -0.051 | [8] 0.051 | [9] 0.075 | [10] -0.008 | [12] 0.082 | [13] 0.001 | [14] 0.054 | [16] -0.186 | [17] 0.01 | [18] 0.113

CANX isoform 2 (UniProt P27824)
Sequence of UniProt P27824 (P27824 whole entry, looked up): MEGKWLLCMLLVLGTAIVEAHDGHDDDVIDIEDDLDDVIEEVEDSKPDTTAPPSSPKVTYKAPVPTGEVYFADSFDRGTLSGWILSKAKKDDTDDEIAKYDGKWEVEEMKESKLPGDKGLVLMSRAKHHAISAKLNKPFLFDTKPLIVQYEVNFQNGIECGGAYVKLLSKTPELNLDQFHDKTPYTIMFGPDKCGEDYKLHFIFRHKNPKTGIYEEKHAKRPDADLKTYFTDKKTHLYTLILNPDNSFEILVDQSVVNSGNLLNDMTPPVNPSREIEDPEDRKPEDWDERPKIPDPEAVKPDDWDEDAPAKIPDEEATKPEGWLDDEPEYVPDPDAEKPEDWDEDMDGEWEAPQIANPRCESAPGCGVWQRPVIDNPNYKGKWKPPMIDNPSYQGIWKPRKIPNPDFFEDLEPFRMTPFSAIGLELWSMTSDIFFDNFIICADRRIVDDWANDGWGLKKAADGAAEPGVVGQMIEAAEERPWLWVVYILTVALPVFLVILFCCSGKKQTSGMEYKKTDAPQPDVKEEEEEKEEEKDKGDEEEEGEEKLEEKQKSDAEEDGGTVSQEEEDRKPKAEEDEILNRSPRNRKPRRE
inactive: [1] 0.007 | [2] -0.027 | [3] 0.048 | [4] 0.004 | [5] 0 | [6] -0.007 | [20] -0.042 | [7] 0 | [8] 0.013 | [9] 0.003 | [10] -0.046 | [11] -0.009 | [12] -0.029 | [13] 0.003 | [14] 0.007 | [15] 0.001 | [16] -0.004 | [17] 0.011 | [18] 0.029 | [19] -0.025

AUH (UniProt Q13825)
Sequence of UniProt Q13825 (Q13825 whole entry, looked up): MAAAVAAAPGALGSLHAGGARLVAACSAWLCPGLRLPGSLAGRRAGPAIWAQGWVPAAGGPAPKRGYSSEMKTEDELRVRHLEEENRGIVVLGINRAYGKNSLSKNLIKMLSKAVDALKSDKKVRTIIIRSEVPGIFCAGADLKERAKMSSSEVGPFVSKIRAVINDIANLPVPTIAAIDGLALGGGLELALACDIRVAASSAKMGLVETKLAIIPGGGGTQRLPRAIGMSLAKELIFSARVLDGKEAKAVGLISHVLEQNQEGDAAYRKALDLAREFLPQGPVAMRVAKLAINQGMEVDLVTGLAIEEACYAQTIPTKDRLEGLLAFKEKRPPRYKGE
inactive: [1] 0.003 | [2] -0.031 | [3] 0.083 | [4] -0.042 | [5] 0.111 | [6] 0.027 | [20] -0.035 | [7] 0.026 | [8] -0.045 | [9] -0.008 | [10] 0.024 | [11] 0.103 | [12] -0.161 | [13] -0.003 | [14] 0.011 | [16] -0.304 | [17] 0.015 | [18] -0.132 | [19] -0.058

CACUL1 (UniProt Q86Y37)
Sequence of UniProt Q86Y37 (Q86Y37 whole entry, looked up): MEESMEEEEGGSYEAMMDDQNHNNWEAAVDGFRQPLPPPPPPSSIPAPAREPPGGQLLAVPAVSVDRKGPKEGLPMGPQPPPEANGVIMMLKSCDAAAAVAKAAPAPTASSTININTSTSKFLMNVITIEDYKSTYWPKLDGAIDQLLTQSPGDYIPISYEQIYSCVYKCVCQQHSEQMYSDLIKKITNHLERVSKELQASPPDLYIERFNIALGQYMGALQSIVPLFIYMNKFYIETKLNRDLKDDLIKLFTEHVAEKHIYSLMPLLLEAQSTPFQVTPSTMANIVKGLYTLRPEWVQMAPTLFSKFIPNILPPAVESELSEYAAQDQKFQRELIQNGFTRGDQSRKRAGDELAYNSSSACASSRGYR
inactive: [1] 0.232 | [2] -0.048 | [3] 0.087 | [4] 0.044 | [6] 0.027 | [20] 0.045 | [7] 0.042 | [8] 0.023 | [9] 0.016 | [11] 0.164 | [12] -0.023 | [13] 0.073 | [14] 0.027 | [16] -0.165 | [17] -0.126 | [18] 0.115 | [19] -0.09
